Measured values from PubChem BioAssay.
Activity calls are given as the source filed them.

Assays:
Albumin (Bos taurus) = Albumin (Bos taurus) (UniProt P02769); test: bovine serum albumin binders on microarray, profiling panel, artefact control for SMM control protein annotation, biochemical, small-molecule microarray, Alexa647 label, 635/667 nm fluorescence (AID 1118); settings: BSA-A647 binding, fluorescence 635 nm, higher = more signal;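 note: score merges 667 nm emission intensity and signal-to-noise per printed compound spot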
Sequence of Albumin (Bos taurus) (P02769 whole entry, looked up): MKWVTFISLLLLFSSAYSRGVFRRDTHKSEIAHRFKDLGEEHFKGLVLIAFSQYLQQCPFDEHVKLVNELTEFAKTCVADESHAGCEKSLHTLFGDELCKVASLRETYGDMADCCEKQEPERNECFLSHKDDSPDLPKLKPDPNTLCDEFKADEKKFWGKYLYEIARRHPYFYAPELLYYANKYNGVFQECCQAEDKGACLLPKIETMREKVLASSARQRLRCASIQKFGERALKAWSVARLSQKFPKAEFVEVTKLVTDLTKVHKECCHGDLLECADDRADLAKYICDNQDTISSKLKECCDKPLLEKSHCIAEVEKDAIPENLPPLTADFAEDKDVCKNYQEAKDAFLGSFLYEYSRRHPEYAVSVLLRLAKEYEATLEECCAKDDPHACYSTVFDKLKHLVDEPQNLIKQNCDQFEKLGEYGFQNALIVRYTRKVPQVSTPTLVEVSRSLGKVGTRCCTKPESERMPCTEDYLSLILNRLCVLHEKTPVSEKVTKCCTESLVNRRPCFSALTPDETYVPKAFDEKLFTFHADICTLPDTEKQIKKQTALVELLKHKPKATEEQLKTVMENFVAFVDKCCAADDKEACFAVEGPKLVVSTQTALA

[1] = small-molecule microarray binders of probe aXIP, primary screen, biochemical, NeuroSMM set, 635/667 nm fluorescence (AID 1119); settings: higher = more signal, called active from +8 up or from −8 down;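 note: probe is the protein aXip251-270 applied at 1 µg/mL to compound-printed slides; binding of probe to printed compounds measured as 667 nm fluorescence plus signal to noise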
[2] = small-molecule binders of probe aNOTCH3, primary screen, biochemical, small-molecule microarray, 635/667 nm fluorescence (AID 1120); settings: higher = more signal;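 note: probe is a biotin-tagged antibody raised against NOTCH3 rather than NOTCH3 protein; score merges spot fluorescence near 667 nm with spot signal to noise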
[3] = small-molecule binders of probe aNOTCH2, primary screen, biochemical, small-molecule microarray, 635/667 nm fluorescence (AID 1121); settings: higher = more signal;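 note: score merges feature fluorescence read at 667 nm with its signal to noise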
[4] = molecular target: Carbonic anhydrase 2 (Homo sapiens) (UniProt P00918); test: CAII small-molecule binders, profiling panel, biochemical, small-molecule microarray, Alexa647-labelled CAII (AID 1122); settings: CAII-A647 binding fluorescence, higher = more signal
[5] = COS7 lysate on small-molecule microarray, probe aHis, 635 nm (AID 1123); settings: COS7 cell lysate, fluorescence, higher = more signal;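 note: z-score combines 667nm fluorescence intensity with signal-to-noise per printed compound spot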
[6] = compound binding in COS7 lysate, probe aLAP1, primary screen, cell lysate, small-molecule microarray (AID 1124); settings: probe aLAP1, fluorescence, higher = more signal;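 note: lysate comes from COS7 cells expressing LAP1 and is applied at 0.3 µg/mL; score merges spot fluorescence near 667 nm with signal-to-noise over triplicate slides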
Sam68 (KHDRBS1) = test: Sam68 small-molecule binders, primary screen, biochemical, small-molecule microarray, 635 nm fluorescence (AID 1125); settings: small-molecule microarray binding, higher = more signal;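 note: score merges 667 nm channel intensity with signal to noise over triplicate slides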
[7] = test system: Chordin-like protein 2 (CHRDL2); test: CHRDL2 small-molecule binders, primary screen, biochemical, small-molecule microarray, 635 nm fluorescence (AID 1126); settings: small-molecule microarray binding, fluorescence 635 nm; higher = more signal;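 note: printed compound slides probed with Chrdl2 protein at 4 µg/mL for 1 h at 4 C; score merges 667 nm emission intensity with signal to noise over three replicate slides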
[8] = molecular target: Concanavalin-A (Canavalia ensiformis) (UniProt P02866); test: ConA small-molecule binders, primary screen, artefact control for SMM control protein annotation, biochemical, small-molecule microarray, Alexa647 label, 635 nm (AID 1127); settings: ConA-A647 binding fluorescence, higher = more signal;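 note: z combines 667 nm emission intensity with signal-to-noise across three replicate slides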
Sequence of Concanavalin-A (Canavalia ensiformis) (P02866 whole entry, looked up): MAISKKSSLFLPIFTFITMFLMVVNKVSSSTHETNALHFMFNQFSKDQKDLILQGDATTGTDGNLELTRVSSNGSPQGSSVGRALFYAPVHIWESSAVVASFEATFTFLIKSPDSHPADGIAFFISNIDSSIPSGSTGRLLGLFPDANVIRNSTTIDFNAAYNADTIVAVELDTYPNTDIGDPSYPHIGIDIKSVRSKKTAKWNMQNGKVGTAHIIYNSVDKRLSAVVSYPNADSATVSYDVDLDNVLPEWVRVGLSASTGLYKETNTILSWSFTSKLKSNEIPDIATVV

[9] = anti-His antibody binders, primary screen, artefact control for SMM control protein annotation, biochemical, small-molecule microarray, 635 nm fluorescence (AID 1128); settings: anti-His Alexa647 antibody binding, higher = more signal;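 note: score merges feature fluorescence with signal-to-noise for each printed compound spot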
[10] = test system: Human papillomavirus type 1a E7 protein (residues 1-88); test: HPV1a E7 small-molecule binders, primary screen, biochemical, small-molecule microarray, residues 1-88, 635 nm (AID 1129); settings: small-molecule microarray binding, fluorescence 635 nm; higher = more signal
[11] = molecular target: Focal adhesion kinase 1 (Homo sapiens) (UniProt Q05397); test: small-molecule microarray binders of FAK, primary screen, biochemical, 635/667 nm fluorescence, BSA, DTT (AID 1130); settings: PTK2 binding, 635 nm fluorescence, higher = more signal;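 note: composite of spot emission at 667 nm and signal to noise over triplicate slides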
Sequence of Focal adhesion kinase 1 (Homo sapiens) (Q05397 whole entry, looked up): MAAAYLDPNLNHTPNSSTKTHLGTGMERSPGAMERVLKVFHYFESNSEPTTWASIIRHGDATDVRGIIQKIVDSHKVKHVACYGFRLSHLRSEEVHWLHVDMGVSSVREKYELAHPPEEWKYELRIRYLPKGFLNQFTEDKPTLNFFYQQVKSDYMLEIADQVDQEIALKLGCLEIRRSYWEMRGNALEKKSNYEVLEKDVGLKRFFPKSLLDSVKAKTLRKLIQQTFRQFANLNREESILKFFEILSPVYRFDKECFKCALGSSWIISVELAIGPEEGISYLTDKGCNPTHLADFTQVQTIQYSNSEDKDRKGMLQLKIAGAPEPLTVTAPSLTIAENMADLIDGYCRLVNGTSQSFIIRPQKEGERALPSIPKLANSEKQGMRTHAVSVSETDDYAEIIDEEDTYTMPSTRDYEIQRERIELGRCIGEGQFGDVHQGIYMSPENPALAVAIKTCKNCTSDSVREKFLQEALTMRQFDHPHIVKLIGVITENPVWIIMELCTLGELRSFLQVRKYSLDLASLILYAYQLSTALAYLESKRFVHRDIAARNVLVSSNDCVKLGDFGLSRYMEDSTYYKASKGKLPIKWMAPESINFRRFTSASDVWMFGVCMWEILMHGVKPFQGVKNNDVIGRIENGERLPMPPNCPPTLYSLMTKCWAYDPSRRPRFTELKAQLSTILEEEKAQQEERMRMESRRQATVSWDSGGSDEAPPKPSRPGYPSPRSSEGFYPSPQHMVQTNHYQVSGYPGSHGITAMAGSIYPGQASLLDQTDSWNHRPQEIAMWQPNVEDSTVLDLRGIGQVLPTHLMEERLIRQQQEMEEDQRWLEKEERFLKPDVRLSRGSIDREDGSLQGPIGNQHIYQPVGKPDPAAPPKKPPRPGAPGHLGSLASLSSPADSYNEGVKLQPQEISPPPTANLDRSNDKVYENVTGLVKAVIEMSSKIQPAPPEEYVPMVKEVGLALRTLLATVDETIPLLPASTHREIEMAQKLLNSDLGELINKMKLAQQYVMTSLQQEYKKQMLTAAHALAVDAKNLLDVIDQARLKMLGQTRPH

[12] = test system: Fibrinogen (Alexa647-labelled); test: fibrinogen binders on compound microarrays, profiling panel, artefact control for SMM control-protein annotation, biochemical, small-molecule microarray, 635/667 nm fluorescence (AID 1131); settings: fibrinogen-A647 binding fluorescence, higher = more signal;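 note: z-score merges 667 nm fluorescence with per-spot signal-to-noise over triplicate slides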
[13] = molecular target: Follistatin (Homo sapiens) (UniProt P19883); test: follistatin binders on small-molecule microarrays, primary screen, biochemical, small-molecule microarray, 635/667 nm fluorescence (AID 1132); settings: FST binding, 635 nm fluorescence, higher = more signal
Sequence of Follistatin (Homo sapiens) (P19883 whole entry, looked up): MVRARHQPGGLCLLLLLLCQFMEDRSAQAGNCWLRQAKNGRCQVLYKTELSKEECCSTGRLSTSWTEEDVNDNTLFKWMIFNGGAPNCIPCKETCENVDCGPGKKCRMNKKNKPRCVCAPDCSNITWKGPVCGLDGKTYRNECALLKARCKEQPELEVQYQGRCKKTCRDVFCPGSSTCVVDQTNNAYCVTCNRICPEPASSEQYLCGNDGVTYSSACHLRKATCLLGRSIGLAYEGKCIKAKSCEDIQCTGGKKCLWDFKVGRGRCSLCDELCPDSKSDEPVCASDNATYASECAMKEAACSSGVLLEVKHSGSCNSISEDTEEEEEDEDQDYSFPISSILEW

[14] = molecular target: Fibroblast growth factor 2 (Homo sapiens) (UniProt P09038); test: FGF2 binders on small-molecule microarrays, primary screen, biochemical, small-molecule microarray, 635/667 nm fluorescence (AID 1133); settings: small-molecule microarray binding, FGF2, fluorescence 635/667; higher = more signal
Sequence of Fibroblast growth factor 2 (Homo sapiens) (P09038 whole entry, looked up): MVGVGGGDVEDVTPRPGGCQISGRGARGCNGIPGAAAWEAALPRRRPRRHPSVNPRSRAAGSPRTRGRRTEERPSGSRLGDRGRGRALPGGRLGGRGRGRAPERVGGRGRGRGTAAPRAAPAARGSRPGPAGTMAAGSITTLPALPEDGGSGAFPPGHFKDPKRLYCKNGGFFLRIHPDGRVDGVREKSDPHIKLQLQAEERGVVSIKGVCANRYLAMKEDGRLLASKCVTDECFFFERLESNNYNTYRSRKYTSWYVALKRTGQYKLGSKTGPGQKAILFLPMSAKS

[15] = mitochondrial membrane potential change in A549 cells, profiling panel, cell-based, JC-1 fluorescence, basal, 24 h, 100 nL (AID 1138); settings: higher = more signal;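 note: A549 lung adenocarcinoma cells under basal conditions with no added stimulus; test concentration not given here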
Lefty1 = Lefty1 binders on small-molecule microarrays, primary screen, biochemical, small-molecule microarray, 635/667 nm fluorescence (AID 1139); settings: small-molecule microarray binding, fluorescence 635/667; higher = more signal
[16] = test system: wheat germ agglutinin (Triticum aestivum), Alexa647-labelled; test: wheat germ agglutinin binders on compound microarrays, profiling panel, artefact control for SMM control-protein annotation, biochemical, small-molecule microarray, 635/667 nm fluorescence (AID 1140); settings: WGA-A647 binding, 635 nm fluorescence, higher = more signal;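 note: score merges 667 nm feature emission with signal to noise over triplicate slides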
[17] = molecular target: Luciferin 4-monooxygenase (Photinus pyralis) (UniProt P08659); test: firefly luciferase enzyme inhibitors, primary screen, biochemical, luminescence, purified enzyme, 2006 set (AID 1141); settings: SteadyGlo luminescence, 30 min, higher = more signal, called active from +8 up or from −8 down;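 note: cell-free assay with purified firefly luciferase at 100 ng per well in PBS; test concentration not given here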
Sequence of Luciferin 4-monooxygenase (Photinus pyralis) (P08659 whole entry, looked up): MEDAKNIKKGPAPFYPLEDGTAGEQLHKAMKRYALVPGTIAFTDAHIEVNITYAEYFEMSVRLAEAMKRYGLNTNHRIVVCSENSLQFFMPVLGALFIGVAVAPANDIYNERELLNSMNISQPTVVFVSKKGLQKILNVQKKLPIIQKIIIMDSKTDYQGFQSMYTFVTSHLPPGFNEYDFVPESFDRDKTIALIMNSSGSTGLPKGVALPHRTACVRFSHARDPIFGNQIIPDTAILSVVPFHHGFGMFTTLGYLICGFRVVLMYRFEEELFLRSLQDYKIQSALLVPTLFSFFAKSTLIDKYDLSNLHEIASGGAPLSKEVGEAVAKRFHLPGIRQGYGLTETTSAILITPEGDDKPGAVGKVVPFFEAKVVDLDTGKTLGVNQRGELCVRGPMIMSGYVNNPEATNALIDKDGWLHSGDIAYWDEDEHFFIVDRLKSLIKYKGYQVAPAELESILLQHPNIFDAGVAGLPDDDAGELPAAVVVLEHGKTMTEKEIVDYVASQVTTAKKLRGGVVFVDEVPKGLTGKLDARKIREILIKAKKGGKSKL

| Structure (SMILES) | composite z-score (Albumin (Bos taurus)) | composite Z-score [1] | composite z-score [2] | composite z-score [3] | composite z-score [4] | composite z-score [5] | composite z-score [6] | composite z-score (Sam68 (KHDRBS1)) | composite z-score [7] | composite z-score [8] | composite z-score [9] | composite z-score [10] | composite z-score [11] | composite z-score [12] | composite z-score [13] | composite z-score [14] | z-score [15] | composite z-score (Lefty1) | composite z-score [16] | z-score [17] |
| --- | --- | --- | --- | --- | --- | --- | --- | --- | --- | --- | --- | --- | --- | --- | --- | --- | --- | --- | --- | --- |
| CCCCCCc1nc(-c2ccc(OC)nc2)cc2c1[Si](C(C)C)(C(C)C)O[C@H]2c1ccccc1 | -0.807 | 0.131 (inactive) | -0.0864 | -0.166 | -0.0224 | 0.0277 | -0.08 | -0.187 | 1.12 | 0.0837 | -0.133 | -0.484 | 0.0202 | -0.51 | 0.885 | 0.896 | -0.959 | 1.44 | 0.211 | 0.974 (inactive) |
| COc1cc2c(cc1OC)CN(C(=O)[C@@H]1[C@H]3C(=O)O[C@H](c4ccccc4)[C@H](c4ccccc4)N3[C@H](c3ccc(O)cc3)[C@@]13C(=O)Nc1ccccc13)CC2 | 0.551 | 0.799 (inactive) | -0.0647 | -0.117 | 0.622 | 1.74 | 0.169 | 0.751 | 0.257 | 1.13 | 0.948 | 1.21 | 0.684 | 0.962 | 0.421 | 0.246 | -0.379 | 0.259 | 0.965 | 0.81 (inactive) |
| Oc1ccc2cc[n+](Cc3sc4ccccc4c3Cl)cc2c1 | -0.49 | 0.598 (inactive) | 0.0854 | -0.0694 | 0.888 | 2.88 | 1.07 | -0.702 | 0.617 | 0.376 | -0.146 | -0.537 | 0.703 | -0.462 | 1.33 | 0.567 | -0.832 | 0.506 | 1.14 | -0.226 (inactive) |
| COC(=O)[C@@]1(Cc2ccc(OC)cc2)[C@@H]2C(=CC(=O)[C@H]2CC(=O)C(=O)N2CCCC2)CN1C(=O)c1ccccc1 | 0.826 | -0.0056 (inactive) | 0.132 | -0.152 | 0.558 | 2.23 | 0.0014 | -0.685 | -0.694 | 0.0351 | 1.47 | 0.882 | 0.528 | 0.802 | -0.0125 | -0.322 | 1.55 | -0.319 | 0.357 | 0.826 (inactive) |
| CCCc1cc2c(n1Cc1cc(F)cc(F)c1)C(C)C1CN(C(=O)c3ccccc3)C(C)(C(=O)OC)C21 (stereo not given) | 1 | 0.723 (inactive) | 0.272 | 0.341 | 0.633 | 3.26 | 1.07 | 1.22 | -0.255 | 1.11 | 2.15 | 1.24 | 2.09 | 0.982 | 0.542 | -0.48 | 1.24 | -0.311 | 1.01 | -1.15 (inactive) |
